# From PubChem BioAssay AID598 (SRMLSC, 2007)
# Among all 85,000 compounds or so, about 5,100 (6%) were called active.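 Rule for the calls: active = viability at or below 40%; inactive = viability above 40%.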 Only a selection was taken, and actives are over-represented in it overall.
# Experiment: H69AR cell viability reduction – human, 86K library, primary screen (AID 598);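 note: multidrug resistant small cell line overexpressing MRP-1 efflux transporter; 100% = mean luminescence of untreated control wells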
# Details: H69AR lung tumor viability, ATP luminescence, 72 h; at 10 µM; active compounds read low
row,SMILES,viability
1,Cc1cc(C(=O)OC(C)C(=O)Nc2cccc(S(=O)(=O)N3CCOCC3)c2)c(C)o1 (centres undefined),102% (inactive)
2,CC(c1ccco1)N(C(=O)Nc1ccccc1)C1CCCCC1 (centres undefined),77.7% (inactive)
3,Cc1c(Nc2nc3ccccc3nc2NS(=O)(=O)c2cccs2)c(=O)n(-c2ccccc2)n1C,85.5% (inactive)
4,O=C(COc1ccc2ccccc2c1)N1CCN(C(=O)c2cccs2)CC1,74% (inactive)
5,COc1ccc(Nc2oc(-c3ccccc3Cl)nc2C#N)cc1,14.3% (active)
6,CCCCN(CC)CCCNC(=O)CS(=O)(=O)Cc1nc(-c2cccc(OC)c2)oc1C,88.1% (inactive)
7,CCCn1c(=O)c2ccccc2n2c(SCC(=O)/C(C#N)=C(\C)N)nnc12,79.8% (inactive)
8,Cc1cc(NC(=O)c2cc(-c3cccs3)on2)nn1Cc1ccc(Cl)cc1,26.1% (active)
9,COC(=O)Nc1c(C)n(C)n(-c2ccccc2)c1=O,99.9% (inactive)
10,Cc1ccc(-c2noc(CSc3nnc(-c4ccccc4)n3C)n2)cc1,85.9% (inactive)
11,CC(C)C(=O)NC(NC(=S)NC1CCS(=O)(=O)C1)C(Cl)(Cl)Cl (centres undefined),102% (inactive)
12,CC(C)(C)n1nnnc1C(c1ccc(F)cc1)N1CCN(Cc2ccc3c(c2)OCO3)CC1 (centres undefined),81.2% (inactive)
13,CCC(C)NC(=O)C1CCCN(C(=O)NC2CCCCC2)C1 (centres undefined),94.6% (inactive)
14,N#CC1=C(N)N(c2ccccc2)C2=C(C(=O)CCC2)C1c1ccccc1 (centres undefined),40.4% (inactive)
15,COCCNS(=O)(=O)c1cc(Br)ccc1OC,106% (inactive)
16,CC1=CC(C)(C)Nc2ccc(OC(=O)C(Cc3ccccc3)N3C(=O)C4CCCCC4C3=O)cc21 (centres undefined),80.3% (inactive)
17,Cc1ccc(S(=O)(=O)NCCN2CCOCC2)cc1C,100% (inactive)
18,CN=C1SC(CC(=O)Nc2ccc(C(=O)O)cc2)C(=O)N1C (centres undefined),97.5% (inactive)
19,Cc1nc2c(c(=O)n1Cc1ccco1)c1nc3ccccc3nc1n2Cc1ccccc1,11.2% (active)
20,CC1=CC(C)(C)Nc2ccc(OC(=O)CN3C(=O)C4CCCCC4C3=O)cc21 (centres undefined),0.5% (active)
21,CN1CCN(CCCNC(=O)c2cc3c(=O)oc4ccccc4c3s2)CC1,87.3% (inactive)
22,CCC(=O)Nc1ccc2c(c1)nc(CCN1CCN(C)CC1)n2C,74.1% (inactive)

row,SMILES,viability
1,O=C(Cc1ccc(-n2c(=O)c3sccc3n(Cc3ccc(F)cc3)c2=O)cc1)NCc1ccco1,51% (inactive)
2,O=S(=O)(NC1CCCCC1)c1ccc(F)c2ccccc12,86.6% (inactive)
3,COC(CNC(=O)Cn1ncc2ccsc2c1=O)OC,101% (inactive)
4,CCOc1cc2[nH]c(=S)n(CCN3CCCCC3C)c(=O)c2cc1OCC (centres undefined),82.5% (inactive)
5,O=C(O)CSc1nccn1-c1cccc(Cl)c1,88.9% (inactive)
6,CCC(c1nnnn1Cc1ccco1)N(CCc1ccccc1)Cc1cc2cccc(C)c2[nH]c1=O (centres undefined),67.3% (inactive)
7,O=C(CO/N=C/c1ccccc1O)NNC(=O)c1ccccc1Cl,102% (inactive)
8,Cc1ccc(NC(=S)NC(NC(=O)Cc2cccc3ccccc23)C(Cl)(Cl)Cl)cc1 (centres undefined),0.99% (active)
9,CCCCCOC(=O)c1ccc(N2C(=O)C3C4C=CC(C4)C3C2=O)cc1 (centres undefined),95.1% (inactive)
10,Cc1cc(C)c2c(n1)nn1c(-n3ccnc3)cc(C)nc21,74.5% (inactive)
11,Cc1ccc(C(C(=O)NC2CCCCC2)N(C(=O)c2csnn2)C2CC2)o1 (centres undefined),95.7% (inactive)
12,COc1ccccc1N1CC(O)=C(c2nc3ccccc3s2)C1=N,31.6% (active)
13,Cc1cccc(-n2c(N)c(C(=O)N3CCN(C)CC3)sc2=S)c1,94.4% (inactive)
14,COc1ccc(-c2nnc(SCC(=O)c3ccco3)n2-c2ccccc2)cc1,91.9% (inactive)
15,CCc1c(-c2ccccc2)nc(N)c(C#N)c1-c1cccs1,36% (active)
16,Cc1cccc(Nc2ccccc2C(=O)NCc2ccco2)c1C,15.7% (active)
17,CC(=O)C1=C(C)NC(C)=C(C(C)=O)C1c1cn(-c2ccccc2)nc1-c1cccs1,93.4% (inactive)
18,Oc1ccc(-c2onc3ccc(Cl)cc23)cc1,98.2% (inactive)
19,C=C(C)COc1ccc(-c2n[nH]c(C)c2-c2ccccc2)c(O)c1,95.5% (inactive)
20,CCN(CC)C(=O)CSc1nc2ccccc2o1,91.7% (inactive)
21,Cc1cccc2cc(C#N)c(N3CCCC3)nc12,100% (inactive)
22,CCOC(=O)Nc1sc(C(=O)N(C)C)c(C)c1C(=O)OCC,84.2% (inactive)

row,SMILES,viability
1,COc1cccc(OCc2cc(/C=N/NC(=O)c3nc(Cl)c(Cl)c(N)c3Cl)ccc2OC)c1,19.7% (active)
2,CCOc1cccc(NC(=O)Cn2nc(-c3ccc4c(c3)OCCO4)ccc2=O)c1,69.3% (inactive)
3,Cn1c(SCC(=O)NC2CCCCC2)nnc1-c1cc2ccccc2o1,91% (inactive)
4,O=C(COc1ccc(S(=O)(=O)NCc2ccccc2)cc1)N1CCOCC1,97.4% (inactive)
5,O=C(CSc1nc2cc3c(cc2c(=O)n1CCC1=CCCCC1)OCO3)NCc1ccco1,36.1% (active)
6,O=C(Nc1ccc(S(=O)(=O)N2CCc3ccccc3C2)cc1)c1ccccc1,69% (inactive)
7,COCCCn1c(SCC(=O)Nc2ccccc2)nnc1-c1ccncc1,95.9% (inactive)
8,Cc1ccc(NC(=O)N2CCC(c3nc4c(nnn4Cc4c(F)cccc4Cl)c(=O)[nH]3)CC2)cc1,67.6% (inactive)
9,CC(=O)Nc1ccc(NC(=O)CSCc2cnn(-c3ccccc3)c2-n2cccc2)cc1,87.6% (inactive)
10,CCOC(=O)c1c(C)[nH]c(C(=O)COc2ccc3c(c2)OCO3)c1C,81.1% (inactive)
11,COc1ccccc1N=C(C)C1=C(O)COC1=O,92.4% (inactive)
12,COc1ccccc1N1CCN(Cc2nnnn2CCc2ccccc2)CC1,102% (inactive)
13,COc1ccc(C)cc1S(=O)(=O)Nc1cccc(Cl)c1Cl,97.3% (inactive)
14,CCOC(=O)c1cnc(SC)nc1Sc1ccc(Cl)cc1Cl,85.4% (inactive)
15,Cc1nnc(NC(=O)CCCOc2ccccc2)s1,93.8% (inactive)
16,Cc1nn(C)c(C)c1S(=O)(=O)N1CCc2ccccc21,95.6% (inactive)
17,O=[N+]([O-])c1ccc(Oc2ccc(F)cc2Br)c2ccncc12,17.6% (active)
18,COc1ccc(CNCCCO)cc1OC,111% (inactive)
19,Cc1cc(C(=O)OCC(=O)NCc2ccco2)c(C)n1-c1ccccc1,29.6% (active)
20,C=CCn1c(SCC(=O)/C(C#N)=C(\C)N)nc2sc(C)c(C)c2c1=O,6.3% (active)
